Measured values published in PubChem BioAssay (Tox21).
Records with an inconclusive call do not appear. Active and inactive are the calls of the source. Unless noted, calls come from the whole dose curve; as a rule, active = well fitted curve in the direction sought with a large enough effect in the repeat runs; inconclusive = weak or mixed curves; inactive = no such curve, though single readings can be large; an effect the other way counts as inactive or inconclusive.

How the values were obtained:
[1] = qHTS assay to identify small molecule antagonists of the estrogen related receptor (ERR) signaling pathway from Tox21 library - cell viability counter screen (AID 1224834); note: potency is the fitted concentration of half-maximal effect; nearly all actives have a fitted effect of over 30% in size
Outline: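 Multiplexed viability counter screen in ERR cells: 17.5 h compound exposure at 37 C, CellTiter-Fluor added, 30 min at 37 C/5% CO2, fluorescence read.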

[2] = target: Nuclear receptor subfamily 1 group I member 3 (Homo sapiens) (UniProt Q14994); assay: qHTS assay to identify small molecule antagonists of the constitutive androstane receptor (CAR) signaling pathway (AID 1224838);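 note: HepG2 cells stably expressing hCAR with CYP2B6 luciferase reporter stimulated by CITCO; % is set by controls: 0 for no effect and ±100 for the full control effect; nearly all actives have a fitted effect of over 40% in size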
Outline: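 Read-out: ONE-Glo luciferase luminescence after 30 min at room temperature. HepG2-CYP2B6-hCAR double-stable cells, compounds in 15-point titration plus 50 nM CITCO final, 24 h at 37 C/5% CO2.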

[3] = target: Nuclear receptor subfamily 1 group I member 3 (Homo sapiens) (UniProt Q14994); assay: qHTS assay to identify small molecule agonists of the constitutive androstane receptor (CAR) signaling pathway (AID 1224839); note: nearly all actives have a fitted effect of over 15% in size; note: potency is the fitted concentration of half-maximal effect;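 for activation: HepG2 cells stably carrying human CAR and a CYP2B6 luciferase reporter; % is set by controls: 0 for no effect and ±100 for the full control effect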
Outline: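 Readout: firefly luciferase luminescence via ONE-Glo. System: HepG2 double-stable for hCAR and CYP2B6-2.2kb. Conditions: 15-point compound titration, PK11195 at 0.75 uM final, 24 h incubation.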

[4] = qHTS assay to identify small molecule agonists of the estrogen related receptor signaling pathway with the pleiotropic PPARgamma coactivator (PGC) from Tox21 10K library (AID 1224842); note: % is set by controls: 0 for no effect and ±100 for the full control effect; nearly all actives have a fitted effect of over 15% in size
Outline: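 PGC/ERR reporter cell line, 2,000 cells per well, incubated 6 h at 37 C before 23 nL compound in DMSO was added. After 18 h at 37 C, One-Glo luminescence read following 30 min at room temperature.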

[5] = qHTS assay to identify small molecule agonists of H2AX (AID 1224845; active = well fitted activation curve with a large enough effect in the signal ratio in the repeat runs, not every such curve was filed as active; the % refers to the signal ratio; note: % is set by controls: 0 for no effect and ±100 for the full control effect)
Outline: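 Wild-type CHO-K1 cells, plated overnight, exposed 3hr at 37C to 15 concentrations (0.76% DMSO final). Lysed, then HTRF anti-pH2AX (S139) cryptate and anti-H2AX-d2 antibodies, 24 hr room temperature; 665/620 nm emission read.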

[6] = qHTS assay to identify small molecule agonists of H2AX - cell viability counter screen (AID 1224847; calls by dose curve; note: nearly all actives have a fitted effect of over 30% in size; note: potency is the fitted concentration of half-maximal effect)
Outline: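 For this counter screen, overnight-attached CHO-K1 cells received test compounds (15 concentrations, 0.76% DMSO final); 3 hr later at 37C, CellTiter-Glo reagent was added and luminescence recorded after 30 min at room temperature.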

[7] = qHTS assay to identify small molecule antagonists of the estrogen related receptor (ERR) signaling pathway from Tox21 library (AID 1224848); note: nearly all actives have a fitted effect of over 50% in size; note: potency is the fitted concentration of half-maximal effect
Outline: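 Quantitative high-throughput format: ERR reporter cells (2,000/well) pre-incubated 6 h, treated 18 h at 37 C with compounds in DMSO alongside positive and negative controls, then read by ONE-Glo luminescence.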

[8] = qHTS assay to identify small molecule agonists of the estrogen related receptor (ERR) signaling pathway from Tox21 library (AID 1224849; calls by dose curve; note: % is set by controls: 0 for no effect and ±100 for the full control effect; nearly all actives have a fitted effect of over 15% in size); conditions: ERR reporter cell line, ONE-Glo luciferase, 18 h
Outline: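 Luminescence readout (ONE-Glo, 30 min RT) after 18 h compound exposure at 37 C of NTP-supplied ERR reporter cells; cells were plated 6 h before compound addition by pin tool.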

[9] = qHTS RealTime-Glo MT Cell Viability Assay in HEK293 cells - 32 hour (AID 1224868); note: nearly all actives have a fitted effect of over 50% in size; note: potency is the fitted concentration of half-maximal effect
Outline: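 Assay medium contained NanoLuc luciferase plus cell-permeant prosubstrate, added with HEK293 cells at 600 cells/well. After 5 h at 37 C/5% CO2 compounds were added; plates stayed at 37 C for 40 h with serial luminescence reads.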

[10] = A CellTox Green Cytotoxicity Assay to monitor cytotoxicity in HEK293 cells - 0 hour (AID 1224869); note: % is set by controls: 0 for no effect and ±100 for the full control effect; nearly all actives have a fitted effect of over 50% in size
Outline: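 Read-out: fluorescence of a cell-impermeant cyanine dye staining DNA of dead cells, proportional to cytotoxicity. HEK293, 600 cells/well with reagent, compound (23 nL DMSO) added after 5 h; reads at 0, 8, 16, 24, 32, 40 h.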

[11] = qHTS RealTime-Glo MT Cell Viability Assay in HepG2 cells - 40 hour (AID 1224870); note: nearly all actives have a fitted effect of over 50% in size; note: potency is the fitted concentration of half-maximal effect; for activity change, negative = cytotoxic: % is set by controls: 0 for no effect and ±100 for the full control effect
Outline: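 HepG2 cells (600/well) mixed with RealTime-Glo MT reagent, settled 5 h at 37 C/5% CO2 before compound addition. Nonlytic NanoLuc luminescence from viable-cell prosubstrate reduction read repeatedly during 40 h treatment at 37 C.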

[12] = target: Luciferin 4-monooxygenase (Photinus pyralis) (UniProt P08659); assay: qHTS assay to identify small molecule inhibitors of firefly luciferase (AID 1224835); note: nearly all actives have a fitted effect of over 25% in size; note: potency is the fitted concentration of half-maximal effect
Outline: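 Biochemical qHTS: compounds run as interplate titrations against purified firefly enzyme, with D-luciferin and ATP each at its KM concentration. Light output recorded by CCD imaging.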

[13] = qHTS assay to identify small molecule agonists of the constitutive androstane receptor (CAR) signaling pathway - cell viability counter screen (AID 1224836); note: nearly all actives have a fitted effect of over 45% in size; note: potency is the fitted concentration of half-maximal effect
Outline: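 Double-stable HepG2 hepatoma cells (hCAR plus CYP2B6-2.2kb) are treated for 23 h at 37 C with test compounds in 15-point concentration series. PK11195 at 0.75 uM final is co-added. Cell viability is quantified by CellTiter-Fluor.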

[14] = qHTS assay to identify small molecule antagonists of the constitutive androstane receptor (CAR) signaling pathway - cell viability counter screen (AID 1224837); note: nearly all actives have a fitted effect of over 45% in size; note: potency is the fitted concentration of half-maximal effect
Outline: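 Read-out: CellTiter-Fluor fluorescence after 23 hr at 37 C/5% CO2. Cells: HepG2 double-stable for hCAR and CYP2B6-2.2kb. Compounds tested at 15 concentrations in the presence of CITCO, final concentration 50 nM.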

[15] = qHTS assay to identify small molecule antagonists of the estrogen related receptor signaling pathway with the pleiotropic PPARgamma coactivator (PGC) from Tox21 10K library - cell viability counter screen (AID 1224840; active = well fitted cell-killing curve with a large enough effect in the repeat runs, not every such curve was filed as active; note: nearly all actives have a fitted effect of over 40% in size; note: potency is the fitted concentration of half-maximal effect)
Outline: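 Fluorescence read-out of CellTiter-Fluor viability reagent, added after cells had been exposed to compound in DMSO for 17.5 h at 37 C; 30 min development at 37 C/5% CO2. Cells: PGC/ERR line, 2,000/well.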

[16] = target: Thyrotropin receptor (Homo sapiens) (UniProt P16473); assay: qHTS assay to identify small molecule agonists of the thyroid stimulating hormone receptor (TSHR) signaling pathway (AID 1224843; calls by dose curve; note: % is set by controls: 0 for no effect and ±100 for the full control effect; nearly all actives have a fitted effect of over 45% in size)
Outline: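 Agonist-mode screen: TSHR HEK293 cells received test chemicals for half an hour at room temperature, then HTRF cAMP detection reagents for one hour prior to fluorescence measurement. Each chemical ran as a 15-concentration series, triplicated.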

[17] = qHTS assay to identify small molecule agonists of the hypoxia (HIF-1) signaling pathway - cell viability counter screen (AID 1224844; calls by dose curve; note: nearly all actives have a fitted effect of over 50% in size; note: potency is the fitted concentration of half-maximal effect)
Outline: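 CellTiter-Glo luminescence read-out, 30 min RT, taken in the same wells as the beta-lactamase HRE reporter assay; HRE-bla ME-180 cells, 0.5% dialyzed FBS, 17 hr compound treatment at 37C, 5% CO2.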

[18] = qHTS assay to identify small molecule agonists of the hypoxia (HIF-1) signaling pathway (AID 1224846; active = well fitted activation curve with a large enough effect in the signal ratio in the repeat runs, not every such curve was filed as active; the % refers to the signal ratio; note: % is set by controls: 0 for no effect and ±100 for the full control effect)
Outline: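 Beta-lactamase FRET read-out (CCF4-AM substrate) from ME-180 cells carrying an HRE-driven bla reporter, after 17 hrs compound exposure at 37C/5% CO2. Cells were seeded at 2,000 per well in 0.5% dialyzed FBS medium and preincubated 5 hrs.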

[19] = qHTS RealTime-Glo MT Cell Viability Assay in HepG2 cells - 24 hour (AID 1224867); note: nearly all actives have a fitted effect of over 50% in size; note: potency is the fitted concentration of half-maximal effect
Outline: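 qHTS, HepG2, 600 cells/well, RealTime-Glo (NanoLuc + prosubstrate) added with cells; 5 h preincubation; DMSO compound addition; 37 C; luminescence at 0/8/16/24/32/40 h.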

[20] = qHTS assay to identify small molecule antagonists of the estrogen related receptor signaling pathway with the pleiotropic PPARgamma coactivator (PGC) from Tox21 10K library (AID 1224841; call rule not given here; note: potency is the fitted concentration of half-maximal effect)
Outline: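 Luminescence read-out (One-Glo luciferase reagent, 30 min at room temperature) from PGC/ERR cells exposed to DMSO-dissolved test compounds for 18 h at 37 C; cells, 2,000 per well, had been preincubated 6 h before compound transfer.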

Luciferin 4-monooxygenase (Photinus pyralis), sequence (P08659 whole entry, looked up): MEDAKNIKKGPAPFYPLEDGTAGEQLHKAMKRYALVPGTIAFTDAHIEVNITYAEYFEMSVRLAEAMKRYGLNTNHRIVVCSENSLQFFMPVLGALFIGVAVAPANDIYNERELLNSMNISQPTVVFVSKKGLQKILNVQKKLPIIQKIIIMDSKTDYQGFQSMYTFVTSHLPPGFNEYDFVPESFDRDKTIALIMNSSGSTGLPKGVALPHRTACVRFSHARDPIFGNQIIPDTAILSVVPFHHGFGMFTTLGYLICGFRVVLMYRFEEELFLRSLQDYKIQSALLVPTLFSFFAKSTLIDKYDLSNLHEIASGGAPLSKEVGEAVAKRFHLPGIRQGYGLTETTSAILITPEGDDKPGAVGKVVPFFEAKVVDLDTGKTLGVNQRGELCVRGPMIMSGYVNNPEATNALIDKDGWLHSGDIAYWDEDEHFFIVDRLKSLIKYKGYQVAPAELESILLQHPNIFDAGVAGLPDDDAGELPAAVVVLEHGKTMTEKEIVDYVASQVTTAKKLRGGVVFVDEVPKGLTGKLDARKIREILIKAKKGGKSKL
Thyrotropin receptor (Homo sapiens), sequence (P16473 whole entry, looked up): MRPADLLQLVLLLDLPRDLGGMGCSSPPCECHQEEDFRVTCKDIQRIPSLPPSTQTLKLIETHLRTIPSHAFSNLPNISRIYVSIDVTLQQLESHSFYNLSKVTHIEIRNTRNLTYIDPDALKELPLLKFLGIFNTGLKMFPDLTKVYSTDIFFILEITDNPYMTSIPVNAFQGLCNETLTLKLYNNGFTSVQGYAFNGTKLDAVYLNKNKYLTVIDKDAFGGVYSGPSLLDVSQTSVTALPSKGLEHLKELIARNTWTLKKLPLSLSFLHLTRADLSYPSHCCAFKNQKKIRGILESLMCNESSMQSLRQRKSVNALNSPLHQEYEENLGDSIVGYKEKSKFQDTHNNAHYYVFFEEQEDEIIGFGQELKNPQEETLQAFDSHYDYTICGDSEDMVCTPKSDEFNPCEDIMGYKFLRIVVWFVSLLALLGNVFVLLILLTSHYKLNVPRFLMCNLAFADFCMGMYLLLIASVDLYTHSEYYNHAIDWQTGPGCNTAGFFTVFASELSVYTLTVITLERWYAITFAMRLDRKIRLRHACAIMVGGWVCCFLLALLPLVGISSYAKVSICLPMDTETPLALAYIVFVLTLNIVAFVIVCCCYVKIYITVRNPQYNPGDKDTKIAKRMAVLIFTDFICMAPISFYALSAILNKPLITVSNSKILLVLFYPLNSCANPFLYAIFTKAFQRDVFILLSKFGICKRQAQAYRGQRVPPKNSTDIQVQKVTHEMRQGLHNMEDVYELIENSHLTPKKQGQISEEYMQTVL
Nuclear receptor subfamily 1 group I member 3 (Homo sapiens), sequence (Q14994 whole entry, looked up): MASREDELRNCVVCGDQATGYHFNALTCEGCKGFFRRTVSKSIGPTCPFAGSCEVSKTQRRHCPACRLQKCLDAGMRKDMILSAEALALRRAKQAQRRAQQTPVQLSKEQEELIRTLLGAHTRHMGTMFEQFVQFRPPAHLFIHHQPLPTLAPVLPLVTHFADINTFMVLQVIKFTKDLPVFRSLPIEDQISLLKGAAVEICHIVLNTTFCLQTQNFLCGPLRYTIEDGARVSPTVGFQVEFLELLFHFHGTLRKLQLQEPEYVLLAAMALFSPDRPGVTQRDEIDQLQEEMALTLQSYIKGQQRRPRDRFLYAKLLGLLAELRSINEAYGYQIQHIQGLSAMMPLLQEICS

CCCCCCCCCCCCOCCOCCOCCOCCOCCOCCOCCOCCOCCO
inactive: Potency [2] | Potency [3] | Potency [4] | Potency [5] | activity change, positive = activation ([8]; at 42.5 µM (top of the series)) -54.8% | Potency [10] | Potency [11]
active: Potency [1] 26.6 µM | Potency [6] 55.2 µM | Potency [7] 2.98 µM | Potency [9] 5.35 µM

NC[C@H]1O[C@H](O[C@H]2[C@H](O[C@@H]3O[C@H](CO)[C@@H](O)[C@H]3O)C(O)[C@H](N)C[C@@H]2N)[C@H](N)[C@@H](O)[C@@H]1O (some centres undefined)
inactive: activity change, negative = inhibition [12] 6.81% [at 10.5 µM] | viability change, negative = cytotoxic [13] 0.325% [at 8.39 µM] | activity change, negative = cytotoxicity [14] 3.7% [at 8.39 µM] | activity, negative = inhibition [2] -13% [at 8.39 µM] | viability change, negative = cytotoxic [15] 0.247% [at 8.39 µM] | activation [16] -0.16% [at 8.39 µM] | activity change, negative = cytotoxicity [17] -1.39% [at 6.97 µM] | activation (H2AX phosphorylation) [5] -1.16% [at 14 µM] | activation [18] -1.07% [at 7.01 µM] | activity change, negative = cytotoxicity [6] -3.49% [at 14 µM] | activity change, negative = cytotoxicity [19] -0.277% [at 6.97 µM] | activity change, negative = cytotoxic [9] 4.84% [at 6.97 µM] | cytotoxicity [10] -7.77% [at 6.97 µM] | activity change, negative = cytotoxic [11] 0.986% [at 6.97 µM]

O=C(O)c1cc(-c2ccc(F)cc2F)ccc1O
inactive: Potency [13] | Potency [14] | Potency [2] | Potency [15] | Potency [17] | Potency [18] | Potency [7] | activity change, positive = activation ([8]; at 42.5 µM (top of the series)) -14.2% | Potency [19] | Potency [10] | Potency [11]
active: Potency [12] 34.7 µM | Potency [20] 9.44 µM

C=CC(=O)Nc1cc2c(Nc3ccc(F)c(Cl)c3)ncnc2cc1OCCCN1CCOCC1
inactive: Potency [12] | Potency [3] | Potency [20] | Potency [16] | Potency [5] | activity change, positive = activation ([8]; at 42.5 µM (top of the series)) -63.1% | Potency [10]
active: Potency [13] 13.3 µM | Potency [14] 13.3 µM | Potency [15] 13.3 µM | Potency [17] 23.9 µM | Potency [7] 16.8 µM | Potency [19] 8.49 µM | Potency [9] 9.52 µM | Potency [11] 10.7 µM

CN1CCCCC1CCN1c2ccccc2Sc2ccc(S(C)=O)cc21 (centres undefined)
inactive: Potency [12] | Potency [13] | Potency [14] | Potency [3] | Potency [16] | Potency [5] | Potency [19] | Potency [10] | Potency [11]

CC1(C)[C@@H](O)CC[C@]2(C)[C@H]3C(=O)C=C4[C@@H]5C[C@@](C)(C(=O)O)CC[C@]5(C)CC[C@@]4(C)[C@]3(C)CC[C@@H]12
inactive: Potency [12] | Potency [13] | Potency [14] | Potency [2] | Potency [3] | Potency [15] | Potency [16] | Potency [7] | activity change, positive = activation ([8]; at 92.4 µM (top of the series)) 3.52% | Potency [19] | Potency [9] | Potency [10] | Potency [11]

C#Cc1ccc(-c2ccccc2F)cc1
inactive: Potency [13] | Potency [14] | Potency [2] | Potency [3] | Potency [15] | Potency [17] | Potency [18] | Potency [6] | Potency [19] | Potency [9] | Potency [10] | Potency [11]
active: Potency [12] 30.9 µM

Cc1c(C)c([N+](=O)[O-])c(C(C)(C)C)c([N+](=O)[O-])c1C
active: Potency [3] 27.3 µM
inactive: Potency [12] | Potency [13] | Potency [14] | Potency [2] | Potency [15] | Potency [20] | Potency [4] | Potency [17] | Potency [5] | Potency [18] | Potency [7] | activity change, positive = activation ([8]; at 92.4 µM (top of the series)) -6.21% | Potency [19] | Potency [9] | Potency [10]
